Screens (PubChem)
In the library only some 6.3% were active in any assay of this set; here they are far more common.
ATXN viability – Viability Counterscreen for Primary qHTS for Inhibitors of ATXN expression; S2 cells (HEK-293 line with an ATXN2-luciferase reporter) viability, CellTiter-Fluor protease fluorescence, 24 h; Potency, µM (titrated, usually from 56.7 µM), usual class: cytotoxic; actives 0.49% (n = 400,000); AID 651635, 2014; also: nearly all actives have a fitted effect of over 40% in size
VP16 counter – VP16 counterscreen qHTS for inhibitors of ROR gamma transcriptional activity; Potency, µM (titrated, usually from 53.6 µM), without a hit: at the top dose activity, negative = inhibition, hits mostly inhibitors; actives 3.5% (n = 310,000); AID 2546, 2010; Drosophila S2 Gal4-VP16 UAS-luciferase, luminescence, 20 h;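 also: Gal4-VP16 expression switched on by copper sulfate through the metallothionein promoter; % is scaled to controls: 0 for no effect and ±100 for the full control effect; nearly all actives have a fitted effect of over 50% in size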
ATXN2 expr inh – Primary qHTS for Inhibitors of ATXN expression; HEK-293 ATXN2-luciferase reporter, luminescence, 24 h; Potency, µM (series often up to 57 µM), inactives show top-dose activity change, negative = inhibition, actives largely listed as inhibitors; actives 0.72% (n = 360,000); also: % is scaled to controls: 0 for no effect and ±100 for the full control effect; nearly all actives have a fitted effect of over 55% in size
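ATXN2-luciferase reporter cells (luciferase flanked by upstream and downstream ATXN2 gene portions) were treated 24 h at 37 °C with compounds at up to 57 uM. SteadyGlo luminescence gave expression; GF-AFC fluorescence gave viability.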
HepG2 tox – qHTS for Inhibitors of TGF-b: Cytotox Counterscreen. actives 0.76% (n = 410,000). AID 588856, 2011. Potency, µM (doses to about 46.1 µM), inactives show top-dose activity change, negative = cytotoxicity, actives largely listed as cytotoxic. HepG2 CAGA-GFP viability, ATP luminescence, 18 h
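CellTiter-Glo luminescence gave cytotoxicity after 18 hours at 37 degrees C. The cells were HepG2 CAGA-GFP in 1% FBS DMEM, stimulated with 500 pg/mL TGF-beta after compound addition. %Activity was normalised to no-cell wells (complete cell-killing) and DMSO (no toxicity), and curves were fitted and classified.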
RORgamma inh – qHTS for inhibitors of ROR gamma transcriptional activity | actives 5.4% (n = 310,000) | Drosophila S2 Gal4-RORgamma UAS-luciferase reporter, 20 h | Potency, µM (top dose mostly 53.6 µM), for the others: at the highest dose activity change, negative = inhibition, hits mostly inhibitors; also: % is scaled to controls: 0 for no effect and ±100 for the full control effect; nearly all actives have a fitted effect of over 60% in size
Target sequence (P51450 whole entry, looked up, the tested form may be a part): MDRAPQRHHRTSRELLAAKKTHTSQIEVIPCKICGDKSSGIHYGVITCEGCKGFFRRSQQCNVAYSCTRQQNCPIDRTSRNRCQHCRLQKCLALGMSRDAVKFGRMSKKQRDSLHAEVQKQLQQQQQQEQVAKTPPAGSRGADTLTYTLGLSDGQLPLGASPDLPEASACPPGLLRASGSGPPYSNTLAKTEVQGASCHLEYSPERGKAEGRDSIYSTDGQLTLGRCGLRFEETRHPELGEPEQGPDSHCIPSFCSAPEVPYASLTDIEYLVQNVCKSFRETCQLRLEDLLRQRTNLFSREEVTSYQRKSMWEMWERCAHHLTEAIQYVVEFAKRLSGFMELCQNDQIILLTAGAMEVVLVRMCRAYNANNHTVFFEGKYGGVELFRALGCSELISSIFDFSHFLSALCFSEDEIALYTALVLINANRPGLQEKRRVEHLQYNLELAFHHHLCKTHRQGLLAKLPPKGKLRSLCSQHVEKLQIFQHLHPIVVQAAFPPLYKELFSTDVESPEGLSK
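Compounds are pin-transferred onto Drosophila Schneider cells expressing a copper-inducible Gal4–ROR gamma transactivation domain fusion. After 1 hr, copper sulfate is added to 700 uM final; luciferase is read 20 hr later.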
TGFb inhibitor – qHTS for Inhibitors of TGF-b. HepG2 CAGA-GFP TGF-b/SMAD3 reporter, GFP fluorescence, 18 h; TGF-beta stimulated, 500 pg/mL final. Potency, µM (series often up to 46.1 µM), without a hit: at the highest dose activity, negative = inhibition, hits mostly inhibitors. actives 1.2% (n = 410,000). AID 588855, 2011; also: % is scaled to controls: 0 for no effect and ±100 for the full control effect; nearly all actives have a fitted effect of over 65% in size
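Per well, imaged GFP fluorescence of HEPG2 CAGA-GFP cells gives the signal; cells get compound, then TGF-beta (500 pg/mL final), 18 h at 37 degrees C; %Activity versus -TGF-beta and +DMSO controls.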
* marks the source's active call; other numbers are inactive results; i = inactive; u = inconclusive; x = no result shown; ! = repeats disagree; [ ] = another dose, or the depositor's remark. Calls follow the shape of the dose curve; as a rule, active = well fitted curve in the direction sought with a large enough effect; inconclusive = small, poorly fitted or top-dose-only effect, or another doubt; inactive = no such curve, though single readings can be large; an effect the other way counts as inactive or inconclusive. Potency is read from the fitted curve at half-maximal effect.

SMILES	ATXN viability	VP16 counter	ATXN2 expr inh	HepG2 tox	RORgamma inh	TGFb inhibitor
Cn1nc(-c2ccc(Cl)cc2)c2cc(C(=O)NCCCN3CCCC3)sc21	17.8µM*	-23.0%	20µM*	-14.5%	-23.9%	4.3%
Cc1ccc(S(=O)(=O)N(C)c2nc3ccccc3[nH]c2=S)cc1	i	-10.4%	2.6%	2.7%	4.47µM*	-0.8%
CN(NS(C)(=O)=O)c1ncc(C(F)(F)F)cc1Cl	i	u	3.2%	-4.9%	11.2µM*	-1.2%
Cc1ccc(C)c(C(=O)COc2ccccc2[N+](=O)[O-])c1	i	12.6µM*	-1.0%	-60.8%	-97.3%	u
S=C(NCc1ccccc1)NCc1cccc(Cl)c1	i	u	1.0%	-15.2%	10µM*	-25.7%
S=C(NCc1ccco1)Nc1ccc(Cl)c(Cl)c1	i	15.8µM*	u	-39.8%	12.6µM*	u
Cc1nc2ccccc2c(=O)n1/N=C/c1cc(Br)ccc1O	u	u	u	-17.0%	12.6µM*	-14.1%
COc1cccc(CNC(=O)c2c(OC)cc(=O)n3c2CCN(C(=O)c2ccc(Cl)cc2)CC3)c1	i	x	x	x	x	x
COc1ccc(NC(=O)c2c(NC(=O)CNCc3ccco3)sc3c2CCC3)c(OC)c1	i	2.51µM*	1.9%	1.0%	1.12µM*	-8.2%
[O-]/C(=C(\C(=S)Nc1cccc2ccccc12)[n+]1ccccc1)c1ccc2c(c1)OCCO2	i	u	-12.0%	-6.2%	12.6µM*	2.3%
CCOc1ccc(C(=O)N/N=C/c2ccc(SC)cc2)cc1	u	-18.8%	-20.9%	1.1%	-34.3%	-11.3%
S=C(Nc1ccccc1Cl)NC1CCN(Cc2ccccc2)CC1	i	5.8%	-12.9%	-41.3%	-24.5%	-34.4%
O=C(NCCc1ccc(Cl)cc1)c1ccc(=O)[nH]c1	i	-23.8%	16.1%	6.1%	-17.8%	-19.1%
O=C(Nc1nc2n(n1)C(c1ccccc1)C=C(c1ccccc1)N2)c1ccccc1 (configuration not stated)	x	x	-22.4%	-11.2%	x	30.6%
FC(F)(F)c1cnc(NNC(=S)Nc2ccccc2)c(Cl)c1	x	x	x	-61.9%	x	u
Cn1c(-c2ccncc2)nc2cc(C(=O)N[C@H]3CCCCNC3=O)cc(NC(=O)C3CCC3)c21	i	x	x	x	x	x
Cc1ccc(O)c(C(CC(=O)NC(C)C)c2ccccc2)c1 (configuration not stated)	i	22.8%	-31.3%	-41.4%	3.6%	u
Cc1cc(=O)[nH]c(SCC(=O)c2ccc(C(C)C)cc2)n1	i	u	26.8%	3.7%	1.12µM*	16.8%
CC(=O)Nc1ccc(NC(=S)Nc2ccc(F)cc2)cc1	i	-1.6%	x	12.0%	-25.8%	10.1%
Fc1ccc(-c2nc3ccc(Br)cn3c2Cc2cccc(F)c2)cc1	i	x	43.6%	-33.2%	x	12.6µM*
Cc1ccc(C(=O)O/N=C(\N)c2ccccn2)c(Cl)c1	u	2.82µM*	x	-73.9%	0.708µM*	-13.6%
S=c1[nH]nc(Cc2noc3ccccc23)n1-c1ccc(Cl)cc1	i	-8.2%	-13.9%	-0.9%	u	5.6%
O=C(Nc1nnc(-c2cc(Cl)ccc2Cl)o1)C1=COCCO1	i	x	19.5%	0.5%	x	4.0%
Cc1ccccc1NC(=S)NCc1ccco1	i	u	-1.8%	7.4%	12.6µM*	4.6%
Cc1ccc2nc(SCC3CCCCO3)[nH]c2c1 (configuration not stated)	i	6.31µM*	11.2µM*	24.6%	5.62µM*	-3.1%
SMILES	ATXN viability	VP16 counter	ATXN2 expr inh	HepG2 tox	RORgamma inh	TGFb inhibitor
CCCn1c(=S)[nH]c2cc(C(=O)N(CCO)Cc3ccccc3)ccc2c1=O	i	u	-14.5%	-1.0%	12.6µM*	u
CCCCC(=O)NC(c1ccccc1Cl)c1ccc2cccnc2c1O (configuration not stated)	u	3.55µM*	2.82µM*	-32.5%	5.01µM*	u
CCNC(=O)NC(=O)COC(=O)CCCSc1nc2ccccc2s1	i	7.94µM*	u	3.0%	u	6.7%
COc1ccc(/C=C/C(=O)c2ccc(O)cc2O)cc1	x	u	x	x	0.0398µM*	x
COc1ccccc1NC(=O)NCc1ccco1	i	-10.5%	8.1%[11.3 µM]	5.0%	0.8%	20.7%
O=C(N/N=C/c1ccc2ncccc2c1)c1ccco1	i	u	-25.7%[11.3 µM]	-35.6%	7.94µM*	12.4%
CCc1ccc(-c2cc(C(F)(F)F)n3nc(C(=O)Nc4cnn(Cc5ccc(C)cc5)c4)cc3n2)s1	u	u	11.2µM*	-21.7%	u	2.4%
c1cn(-c2ncnc3ccc(-c4ccoc4)cc23)cn1	x	u	x	x	4.47µM*	x
CC(C)CC(=O)Nc1n[nH]c2c1CN(C(=O)C1CCN(C)CC1)C2(C)C	x	x	1.09µM*	x	x	x
CCOc1ccc(N2C(=O)CC(Sc3ncccn3)C2=O)cc1 (configuration not stated)	i	u	-4.6%	-5.8%	u	-6.3%
Cc1nn(CCC(=O)NNC(=S)NCC(C)C)c(C)c1Br	i	1.41µM*	-9.3%	-28.8%	0.708µM*	u
O=C/C(=C\Nc1ccccn1)c1nc2cc(Cl)ccc2o1	i	10µM*	16.6%	-25.7%	5.62µM*	5.0%
CCOc1ccccc1NC(=S)Nc1ncccc1C	i	7.08µM*	-5.7%	-12.1%	7.08µM*	0.0%
COc1ccc(-n2c(-c3cccc(C)c3[N+](=O)[O-])n[nH]c2=S)cc1	i	-5.8%	-0.1%	-18.8%	7.94µM*	-4.7%
CCCCOCCOC(=O)C1OC1(C)c1ccccc1 (configuration not stated)	i	x	x	-1.5%	x	8.2%
Cc1ccc(C)c(N2CCN(C(=O)C3CCN(C(=O)c4cc5sccc5n4C)CC3)CC2)c1	x	x	x	-18.5%	x	10µM*
Cc1[nH]c2ccccc2c1C(=O)COC(=O)C1CC(O)CN1S(=O)(=O)c1ccc(Cl)cc1 (configuration not stated)	i	x	38.1%	-39.3%	x	u
O=C(O)c1ccc(/C=N/Nc2ccc(F)cc2F)cc1	i	u	18.6%	-17.3%	12.6µM*	-9.8%
CCc1noc(C)c1C(=O)N1CCOc2ccc(CN3CCCC(C(=O)c4cccnc4)C3)cc2C1 (configuration not stated)	i	x	x	x	x	x
Cc1ccc(C(C[N+](=O)[O-])Sc2ccc(N)cc2)cc1 (configuration not stated)	u	5.62µM*	u	12.6µM*	11.2µM*	11.2µM*
Cn1c(-c2ccccc2)n[nH]c1=S	i	-8.6%	-11.3%	6.7%	u	-4.6%
Cn1c(CNC(=O)CSc2nc(-c3ccccc3F)nc3cc(=O)[nH]n23)nc2ccccc21	i	x	4.1%	2.0%	x	0.8%
S=C(NCCc1ccc(Cl)cc1)NC1CCCC1	i	6.31µM*	-5.9%	-38.9%	2µM*	u
